# Assay results published in PubChem BioAssay.
# Active and inactive are the calls of the source.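 How the source made its calls, unless noted: active means compounds that lower survival of HCT116 colon cancer cells in the luminescence readout, no numeric limit stated; inactive means the rest.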
# Experiment: glucagon-like peptide 1 release enhancers, primary assay, NCI-H716 cell line, NPC library (AID 1117341;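 active means compound raises GLP1 secretion from the human gut endocrine cells, with no numeric limit stated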; further: reference of the scale not given here)
# Conditions: NCI-H716 cells, at 10 µM, stronger effect = higher value
row,Compound,GLP1 secretion stimulation
1,Cc1c(O)cccc1C(=O)N[C@@H](CSc1ccccc1)[C@H](O)CN1C[C@H]2CCCC[C@H]2C[C@H]1C(=O)NC(C)(C)C,7.9% (inactive)
2,CCc1nn(CCCN2CCN(c3cccc(Cl)c3)CC2)c(=O)n1CCOc1ccccc1,-2.9% (inactive)
3,Nc1[nH]c(=O)ncc1F,2.3% (inactive)
4,O=C1CCc2ccc(OCCCCN3CCN(c4cccc(Cl)c4Cl)CC3)cc2N1,10.2% (inactive)
5,COc1cc(C(=O)NC2CCCNC2)cc(OC)c1OC (centres undefined),3.3% (inactive)
6,COc1ccc(C(=O)NCc2ccc(OCCN(C)C)cc2)cc1OC,-0.4% (inactive)
7,COCc1c(C(C)C)nc(C(C)C)c(/C=C/[C@@H](O)C[C@@H](O)CC(=O)O)c1-c1ccc(F)cc1,3.1% (inactive)
8,CC(C)(C)C(O)/C=C/c1ccc2c(c1)OCO2 (centres undefined),1.9% (inactive)
9,Cc1ccnc2c1NC(=O)c1cccnc1N2C1CC1,-2% (inactive)
10,CCOc1cc(CC(=O)N[C@@H](CC(C)C)c2ccccc2N2CCCCC2)ccc1C(=O)O,0.5% (inactive)
11,Nc1c2c(nc3c1CCC3)CCCC2,4.4% (inactive)
12,CCOC(=O)OC(C)OC1=C(C(=O)Nc2ccccn2)N(C)S(=O)(=O)c2ccccc21 (centres undefined),1% (inactive)
13,CN1CCN(c2c(F)cc3c(=O)c(C(=O)O)cn4c3c2SCC4)CC1,1.6% (inactive)
14,Cc1nc2n(c(=O)c1CCN1CCC(c3noc4cc(F)ccc34)CC1)CCCC2,2.3% (inactive)
15,O=C(O)/C=C/c1ccc(Cn2ccnc2)cc1,5.1% (inactive)
16,O=C(NCCO[N+](=O)[O-])c1cccnc1,-1.4% (inactive)
17,Cc1nc2ccc(CN(C)c3ccc(C(=O)N[C@@H](CCC(=O)O)C(=O)O)s3)cc2c(=O)[nH]1,1% (inactive)
18,CCCN1CCCC[C@H]1C(=O)Nc1c(C)cccc1C,3.3% (inactive)
19,COc1cc2c(cc1OC)C(=O)C(CC1CCN(Cc3ccccc3)CC1)C2 (centres undefined),6.3% (inactive)
20,N#Cc1ccc(C(c2ccc(C#N)cc2)n2cncn2)cc1,-2.1% (inactive)
21,Cc1[nH]cnc1CN1CCc2c(c3ccccc3n2C)C1=O,5.1% (inactive)

# Experiment: HCT116 colon cancer cell growth inhibition, primary screen, CellTiter-Glo luminescence, NPC library (AID 1117342)
# Conditions: at 20 µM (top of the series)
row,Compound,inhibition of viability
1,CNNCc1ccc(C(=O)NC(C)C)cc1,-1.9% (inactive)
2,Nc1nc2c(ncn2CCC(CO)CO)c(=O)[nH]1,6.65% (inactive)
3,O=C1CC2(CCCC2)CC(=O)N1CCNCC1COc2ccccc2O1 (centres undefined),25.7% (inactive)
4,Cn1nnc2c(C(N)=O)ncn2c1=O,1.9% (inactive)
5,O=C1[C@H]2CCCC[C@H]2C(=O)N1CCCCN1CCN(c2nsc3ccccc23)CC1,88.1% (active)
6,O=C(O)CCNC(=O)c1ccc(N=Nc2ccc(O)c(C(=O)O)c2)cc1,6.1% (inactive)
7,CC(Oc1c(Cl)cccc1Cl)C1=NCCN1 (centres undefined),31.3% (inactive)
8,CN1CCN(C2=Nc3cc(F)ccc3Cc3ccccc32)CC1,37.7% (inactive)
9,COC(=O)C1=C(C)NC(C)=C(C(=O)OC(C)C)C1c1cccc2nonc12 (centres undefined),48.4% (inactive)
10,CCOc1cc(N)c(Cl)cc1C(=O)NCC1CN(Cc2ccc(F)cc2)CCO1 (centres undefined),46.1% (inactive)
11,O=c1c(-c2ccccc2)c1-c1ccccc1,64.4% (active)
12,O=C1Nc2ccc(Cl)cc2[C@@](C#CC2CC2)(C(F)(F)F)O1,87.9% (active)
13,Nc1nc(N)nc(-c2cc(Cl)ccc2Cl)n1,-27.9% (inactive)
14,OCCOCCN1CCN(C2=Nc3ccccc3Sc3ccccc32)CC1,10.6% (inactive)
15,CC(=O)Nc1ccc(CC(=O)O)cc1,-11% (inactive)
16,O=c1[nH]cnc2c1ncn2[C@H]1CC[C@@H](CO)O1,-3.4% (inactive)
17,COC(=O)C1=C(C)NC(C)=C(C(=O)O[C@@H]2CCCN(Cc3ccccc3)C2)[C@@H]1c1cccc([N+](=O)[O-])c1,109% (active)
18,Cc1c(O)cccc1C(=O)N[C@@H](CSc1ccccc1)[C@H](O)CN1C[C@H]2CCCC[C@H]2C[C@H]1C(=O)NC(C)(C)C,124% (active)
19,CCc1nn(CCCN2CCN(c3cccc(Cl)c3)CC2)c(=O)n1CCOc1ccccc1,85.7% (active)
20,Nc1[nH]c(=O)ncc1F,-15.1% (inactive)
21,O=C1CCc2ccc(OCCCCN3CCN(c4cccc(Cl)c4Cl)CC3)cc2N1,99.4% (active)
22,COc1cc(C(=O)NC2CCCNC2)cc(OC)c1OC (centres undefined),0.8% (inactive)
23,COc1ccc(C(=O)NCc2ccc(OCCN(C)C)cc2)cc1OC,7% (inactive)
